Data: PubChem BioAssay AID602252 (Broad Institute, 2012)
In all, about 300,000 compounds went through this assay and about 2,700 (0.9%) were called active.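 The calls were made as follows: active = mean inhibition of at least 30% with at least half of replicates also reaching 30%; inconclusive = no clear call, values can overlap the other calls; inactive = the rest.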 Shown is part of a subset that was picked to be rich in actives.

target: Golgi-associated PDZ and coiled-coil motif-containing protein (Homo sapiens) (UniProt Q9HD26); assay: blockade of CAL PDZ-reporter peptide interaction – biochemical, fluorescence polarization, untagged CAL PDZ, HTS, primary screen (AID 602252); details: purified CAL PDZ, TMR-peptide fluorescence polarization, 1 h; at 24.9 µM; stronger effect = higher value;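 also: 0% = DMSO neutral control and 100% = excess unlabeled competitor peptide PRC23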

SMILES | inhibition
Cc1ccc(OCCNC(=O)c2cccc(S(=O)(=O)N3CCN(Cc4ccccc4)CC3)c2)cc1 | -4.14% (inactive)
NC(=S)N/N=C/c1ccc([N+](=O)[O-])cc1 | 1.65% (inactive)
O=C(CCC1CCCN(Cc2ccc(O)c(Cl)c2)C1)NCc1ccccc1F (stereo not drawn) | -4.54% (inactive)
Cc1cccc(OCC(=O)Nc2ccc(C(=O)O)cc2NC(=O)COc2cccc(C)c2)c1 | -0.14% (inactive)
O=C(Nc1cccc(S(=O)(=O)N2CCOCC2)c1)C12CC3CC(CC(C3)C1)C2 | -2.14% (inactive)
Cc1cc(C)c2c(-n3cccc3)c(NC(=O)OCc3ccccc3)sc2n1 | -1.91% (inactive)
CCCCCC1CC(COc2ccccc2)OC1=O (stereo not drawn) | 8.53% (inactive)
COc1ccccc1C(CNC(=O)c1ccc(C)c(S(=O)(=O)N2CCCCC2)c1)N(C)C (stereo not drawn) | -4.72% (inactive)
CCOc1ccc(NC(=O)CN(C)C(=O)CSc2ccccc2)cc1OCC | -0.51% (inactive)
CCn1c(SCC(=O)Nc2ccc(S(=O)(=O)Nc3onc(C)c3C)cc2)nnc1-c1ccccc1 | 30.7% (active)
O=C1CC2(CCCC2)C(=O)N1CN1CCN(S(=O)(=O)c2ccc(F)cc2F)CC1 | -4.29% (inactive)
O=C(O)c1ccc(/C=N/NC(=S)NCc2ccccc2)cc1 | -1.3% (inactive)
CCOC(=O)c1sc2nc(CSCC(=O)OCc3ccc(C(=O)OC)o3)[nH]c(=O)c2c1C | -1.2% (inactive)
O=C(CCc1ccccc1)Nc1nn[nH]n1 | -4.68% (inactive)
CCCCc1nnc(NC(=O)CS(=O)(=O)Cc2ccccc2)s1 | 30.2% (active)
O=C1c2ccccc2C(=O)C1C(=O)C1CC1 | -5.16% (inactive)
CCc1cccc(C)c1NC(=O)COC(=O)Cc1ccsc1 | 5.55% (inactive)
CN(C)C(=S)N=c1ssc(=S)n1Cc1ccco1 | -2.26% (inactive)
O=C(c1ccc2c(c1)C(=O)N(Cc1ccncc1)C2=O)N1CCN(S(=O)(=O)c2ccc(OC(F)(F)F)cc2)CC1 | -4.84% (inactive)
COc1ccccc1CC(NC(C)=O)C(=O)NC1CCN(C(=O)Nc2ccccc2Cl)CC1 (stereo not drawn) | 78.3% (active)
O=C(Cc1ccc(NC(=O)C2CCCN(C(=O)CCc3ccccc3)C2)cc1)Nc1ccc(C(=O)N2CCOCC2)cc1 (stereo not drawn) | -8.09% (inactive)
O=C(NCc1ccccc1Cl)C1CCN(S(=O)(=O)N2CCOCC2)CC1 | 137% (active)

SMILES | inhibition
O=C1C=CN2CCCC2CC1 (stereo not drawn) | -1.74% (inactive)
O=C(N/N=C/c1ccc(OCc2ccccc2)cc1)c1ccc(O)cc1 | 83.5% (active)
COc1cccc(OCc2cc(C(=O)N3CCN(C(=O)c4ccco4)CC3)no2)c1 | 139% (active)
CCOC(=O)CNC(=O)/C=C/c1c(Cl)cccc1Cl | -4.11% (inactive)
C=CCNc1cnn(-c2ccc(C)cc2)c(=O)c1Cl | 82% (active)
CN(Cc1ccc(F)cc1)C(=O)COc1ccc2ccccc2c1 | -2.25% (inactive)
COc1ccc(CC(NC(C)=O)C(=O)NC2CCN(C(=O)C3CC3)CC2)cc1OC (stereo not drawn) | 5.28% (inactive)
Cc1ccc(C(=O)N2CCN(C(=O)N3CCOCC3)CC2)cc1 | -4.62% (inactive)
C=CCNC(=S)N/N=C/c1ccc(OCc2ccccc2)cc1 | 51.2% (active)
CCOc1ccc(C(=O)Nc2ccc(S(=O)(=O)Nc3cc(C)on3)cc2)cc1 | -5.22% (inactive)
C=CCn1c(SCc2ccccc2)nc2c1c(=O)[nH]c(=O)n2C | -10.1% (inactive)
CCN(CC(=O)NCCCN1CCOCC1)S(=O)(=O)c1cc(Cl)ccc1Cl | 6.12% (inactive)
Cc1cc(-c2nnc(SCC(=O)Nc3ccc(S(N)(=O)=O)cc3)n2N)n[nH]1 | 2.84% (inactive)
O=c1ccnc(Nc2ccc(Cl)cc2)[nH]1 | -6.21% (inactive)
CCCCN1CC(CO)Oc2cccc(F)c2S1(=O)=O (stereo not drawn) | -3.69% (inactive)
O=C(Nc1c(Br)cc2c(c1Br)Cc1cc([N+](=O)[O-])ccc1-2)C(Cl)Cl | -7.68% (inactive)
N#CC1(Nc2ccc(-c3ccc(Cl)cc3)cc2)CCCC1 | -1.39% (inactive)
COc1ccc(C(=O)OCc2cc(=O)n3ccsc3n2)cc1F | -3.31% (inactive)
Nn1c(Cc2cccc3ccccc23)nnc1SCC(=O)N1CC(=O)Nc2ccccc21 | 1.45% (inactive)
COCC(=O)N(C)[C@H]1C[C@H]2c3cc(Oc4ccccc4C)ccc3CCN2C(=O)[C@H]1[C@H](C)O | -3.46% (inactive)
CCOC(=O)c1ccccc1NC(=O)CSc1nc2c(sc(=S)n2CC)c(=O)[nH]1 | -5.33% (inactive)
Cc1cnc(NC(=O)c2ccccn2)s1 | 54.3% (active)

SMILES | inhibition
c1ccc(-c2c[nH]c(-c3ccccc3)c2)cc1 | -3.72% (inactive)
CSCCC(NS(=O)(=O)c1ccc(C)cc1)C(=O)N(C)CC(=O)Nc1ccccc1Br (stereo not drawn) | 0.255% (inactive)
CC(=O)c1c(C)[nH]c(C(=O)OCC(=O)NCCC(C)C)c1C | 66.4% (active)
C/C(=N/NC(=O)c1cc(Cl)ccc1O)C12CC3CC(CC(C3)C1)C2 | 0.948% (inactive)
CCCCCCCCNS(=O)(=O)CCNC1CCCCC1 | 0.068% (inactive)
COc1cc(C(=O)NC2CCN(C)CC2)ccc1Nc1ncc2c(n1)N(C1CCC(O)CC1)CCC(=O)N2C (stereo not drawn) | -0.543% (inactive)
C=CC[C@H](CC(=O)N(CCO)Cc1ccccc1)C(=O)N[C@@H](COC(=O)[C@@H](CC=C)Cc1ccc(F)cc1)Cc1ccccc1 | -5.7% (inactive)
O=C(COC(=O)COc1cccc(F)c1)NCC1CCCCC1 | -0.678% (inactive)
COc1cccc2oc(CCc3ccccc3)cc(=O)c12 | -0.506% (inactive)
C[C@H](CO)N1C[C@H](C)[C@@H](CN(C)Cc2ccc(-c3ccccc3)cc2)Oc2ccc(NC(=O)Cn3cnnn3)cc2C1=O | -3.86% (inactive)
O=C(NCCN1CCOC1=O)C1CCC(=O)N(CCc2ccc(Cl)cc2)C1 (stereo not drawn) | -3.91% (inactive)
Cc1ccc(S(=O)(=O)N2CCN(C(=O)Cn3c(=O)cnc4ccccc43)CC2)c(C)c1 | -10.5% (inactive)
CCOC(=O)c1c(-c2ccc(-c3ccccc3)cc2)csc1NC(=O)CCC(=O)O | 39.2% (active)
Cc1cc(=O)oc2cc(OCC(=O)Nc3nnc(C4CC4)s3)ccc12 | 51.4% (active)
Cc1cccn2c(=O)c(/C=C(\C#N)S(=O)(=O)c3ccc(Cl)cc3)c(N3CCC(C(N)=O)CC3)nc12 | 3.73% (inactive)
CC(C)(C)NC(=O)Cn1cnc2cc([N+](=O)[O-])ccc2c1=O | -5.79% (inactive)
O=C1OC(Oc2ccc(Br)cc2)(c2ccccc2)c2ccccc21 (stereo not drawn) | -1.95% (inactive)
O=C(OCC(=O)N1CCN(c2ccccc2)CC1)c1ccc([N+](=O)[O-])s1 | 4.92% (inactive)
COc1ccc(CNC(=O)COc2ccccc2C(=O)c2cnn(-c3ccccc3)c2)cc1OC | -9.89% (inactive)
O=C(NCc1ccccc1Cl)C1CCN(S(=O)(=O)c2cccc3nonc23)CC1 | -3.79% (inactive)
COc1ccccc1NC(=O)COC(=O)CNC(=O)C1CCCCC1 | -1.86% (inactive)
O=C(O)CN(Cc1ccco1)S(=O)(=O)c1ccc(F)cc1 | 41.2% (active)

SMILES | inhibition
CC(C)(C)S(=O)(=O)N1Cc2cc(CO)cc(CCO)c2[C@H]1CCO | -1.94% (inactive)
CCOC(=O)c1c(-c2cccc(C)c2)csc1NC(=O)c1c(-c2ccccc2)noc1C | -0.763% (inactive)
CC(CN1CCOCC1)OC(=O)c1ccc(C(C)(C)C)cc1 (stereo not drawn) | -3.82% (inactive)
Fc1ccc(-c2ccc(CNCc3ccccn3)o2)cc1Cl | 52.7% (active)
CC1CCCCC12NC(=O)N(CC(=O)OCc1c(F)cccc1Cl)C2=O (stereo not drawn) | -9.25% (inactive)
CN(c1ccccc1)S(=O)(=O)c1ccc(C(=O)N2CCN(c3ccccc3Cl)CC2)cc1 | -2.37% (inactive)
CCCCN1CC(COCc2ccccc2)OCCS1(=O)=O (stereo not drawn) | -4.9% (inactive)
COc1ccc2c(c1)C(=O)CC(c1ccccc1)O2 (stereo not drawn) | 16.3% (inactive)
Cn1cccc1C(=O)N1CCc2ccccc2C1 | 91.2% (active)
COc1ccc(CC(=O)Nc2nc(-c3ccc(F)c(F)c3)cs2)cc1OC | -3.84% (inactive)
O=C(CCC(=O)N1CCN(S(=O)(=O)c2ccc(Cl)cc2)CC1)NCc1cccc(C(F)(F)F)c1 | -4.29% (inactive)
CCOC(=O)C1CCCN(C(=O)C2CCN(S(=O)(=O)c3ccc(Cl)c(C(F)(F)F)c3)CC2)C1 (stereo not drawn) | -2.17% (inactive)
CCOc1cc(C(=O)N(Cc2ccccc2)c2ccc(C)cc2)ccc1OCC(=O)N1CCOCC1 | -2.56% (inactive)
CC(C)/C=N/NC(=O)c1cc(Br)ccc1O | -1.22% (inactive)
Cc1onc(-c2c(F)cccc2Cl)c1C(=O)OCC(=O)N1C(C)CCCC1C (stereo not drawn) | -2.47% (inactive)
O=[N+]([O-])c1ccc(C=NN=Cc2ccc([N+](=O)[O-])cc2)cc1 | 76.3% (active)
CSc1ccccc1NC(=O)c1cc(Cl)sc1Cl | 35% (active)
CCCCCc1ccc(-c2cn(Cc3ccc4ccccc4c3)nn2)cc1 | -1.31% (inactive)
Cn1c(CCN2CCCC2)nc2cc(NS(=O)(=O)c3ccccc3)ccc21 | -2.75% (inactive)
O=C(OCC(=O)N1CCN(C(=O)c2ccco2)CC1)c1c(Cl)cccc1Cl | -0.558% (inactive)
Cc1cc(OCCCC(=O)Nc2cc(S(=O)(=O)N3CCOCC3)ccc2N2CCOCC2)ccc1Cl | -3.89% (inactive)
Nc1ncnc2c1ncn2[C@@H]1O[C@H](CNCc2cccn2-c2nccs2)[C@@H](O)[C@H]1O | -2.1% (inactive)
